Seven compounds from PubChem BioAssay (Tox21) can be followed below.

The target in assay [1] is Aryl hydrocarbon receptor (Homo sapiens) (UniProt P35869). The experiment in a line: qHTS assay to identify small molecule that activate the aryl hydrocarbon receptor (AhR) signaling pathway (AID 743085). Further: nearly all actives have a fitted effect of over 15% in size. Further: potency means the concentration at half of the fitted maximal effect.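 On activation: HG2L7.5c1 human HepG2 liver cells with stably integrated DRE-driven firefly reporter; series mostly up to about 70 µM.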 The method, boiled down: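 Stably transfected human liver carcinoma cells (HG2L7.5c1; 20 DRE-firefly luciferase) were incubated 5 h, dosed, and kept 24 h at 37C. Agonism was scored from increased luciferase luminescence.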
Chain of Aryl hydrocarbon receptor (Homo sapiens) (P35869 whole entry, looked up): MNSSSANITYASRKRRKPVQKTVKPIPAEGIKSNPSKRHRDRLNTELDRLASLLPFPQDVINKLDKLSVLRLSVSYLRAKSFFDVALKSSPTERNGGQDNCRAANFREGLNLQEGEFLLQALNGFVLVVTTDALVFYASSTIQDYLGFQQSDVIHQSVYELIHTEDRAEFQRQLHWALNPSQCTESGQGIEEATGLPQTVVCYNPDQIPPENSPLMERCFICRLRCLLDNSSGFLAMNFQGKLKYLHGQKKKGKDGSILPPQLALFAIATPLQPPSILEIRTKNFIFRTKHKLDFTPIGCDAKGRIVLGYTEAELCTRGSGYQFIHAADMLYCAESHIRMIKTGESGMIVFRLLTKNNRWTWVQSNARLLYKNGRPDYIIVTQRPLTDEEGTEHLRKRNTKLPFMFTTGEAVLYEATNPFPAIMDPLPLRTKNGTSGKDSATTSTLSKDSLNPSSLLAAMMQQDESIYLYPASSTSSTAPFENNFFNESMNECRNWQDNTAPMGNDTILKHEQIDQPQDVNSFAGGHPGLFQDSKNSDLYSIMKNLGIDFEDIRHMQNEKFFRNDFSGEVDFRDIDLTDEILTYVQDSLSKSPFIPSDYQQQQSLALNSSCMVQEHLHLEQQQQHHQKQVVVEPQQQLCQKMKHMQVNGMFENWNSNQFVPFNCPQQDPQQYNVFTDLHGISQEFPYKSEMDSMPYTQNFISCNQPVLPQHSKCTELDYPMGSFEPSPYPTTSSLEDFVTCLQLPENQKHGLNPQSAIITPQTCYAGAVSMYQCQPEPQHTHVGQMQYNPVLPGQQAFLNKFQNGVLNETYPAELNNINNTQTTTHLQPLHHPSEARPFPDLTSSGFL
On the technique in general: qHTS replaces the single test concentration by a dilution series.

For assay [2], the target named is Peroxisome proliferator-activated receptor gamma (Homo sapiens) (UniProt P37231). The experiment in a line: qHTS assay to identify small molecule agonists of the peroxisome proliferator-activated receptor gamma (PPARg) signaling pathway (AID 743094; active means well fitted activation curve with a large enough effect in the signal ratio in the repeat runs, not every such curve was filed as active; the % refers to the signal ratio). The method, boiled down: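 Cells from the PPARg UAS-bla HEK293H line are plated and incubated 5 h at 37C. Compounds in DMSO are pinned in and left 17 h at 37C. LiveBLAzer B/G substrate is then added for 1 h at room temperature before fluorescence is measured.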
Chain of Peroxisome proliferator-activated receptor gamma (Homo sapiens) (P37231 whole entry, looked up): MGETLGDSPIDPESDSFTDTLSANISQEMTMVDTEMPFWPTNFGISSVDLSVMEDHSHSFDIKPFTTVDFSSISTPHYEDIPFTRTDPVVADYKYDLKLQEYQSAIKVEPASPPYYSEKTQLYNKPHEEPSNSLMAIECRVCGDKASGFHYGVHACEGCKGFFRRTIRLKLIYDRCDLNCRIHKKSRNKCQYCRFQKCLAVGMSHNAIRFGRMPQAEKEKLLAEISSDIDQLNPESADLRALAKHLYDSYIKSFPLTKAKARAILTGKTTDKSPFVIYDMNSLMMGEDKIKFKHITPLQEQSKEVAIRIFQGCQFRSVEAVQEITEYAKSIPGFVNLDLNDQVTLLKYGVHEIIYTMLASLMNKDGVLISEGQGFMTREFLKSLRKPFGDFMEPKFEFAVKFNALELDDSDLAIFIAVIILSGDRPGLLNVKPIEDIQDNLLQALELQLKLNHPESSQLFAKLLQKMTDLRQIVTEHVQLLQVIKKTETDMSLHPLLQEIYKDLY

Assay [3] shares this target. Description: qHTS assay to identify small molecule antagonists of the peroxisome proliferator-activated receptor gamma (PPARg) signaling pathway (AID 743191; calls by dose curve; further: series mostly up to about 63 µM; nearly all actives have a fitted effect of over 30% in size). The procedure, abridged:
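GeneBLAzer PPARg UAS-bla HEK293H cells carrying a UAS-driven beta-lactamase reporter were plated at 3000 cells/well, preincubated 5 h at 37C, then given compound for 17 h at 37C; LiveBLAzer B/G FRET substrate was read after 1 h at room temperature.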

The nature of assay [4]: qHTS assay to identify small molecule antagonists of the peroxisome proliferator-activated receptor gamma (PPARg) signaling pathway - cell viability counter screen (AID 743194). Further: nearly all actives have a fitted effect of over 55% in size. Particulars: Potency: co-treated with 50 nM rosiglitazone. The method, boiled down: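 PPARg-UAS-bla HEK293H cells were plated, rested 5 h at 37 C, then treated with compounds plus rosiglitazone (50 nM final) for 17 h at 37 C; viability was then read by CellTiter-Glo luminescence after 30 min at room temperature.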

Assay [5] in a line: qHTS assay for small molecule agonists of the antioxidant response element (ARE) signaling pathway (AID 743202; active means well fitted activation curve with a large enough effect in the signal ratio in the repeat runs, not every such curve was filed as active; the % refers to the signal ratio). The method, boiled down: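 Steps: seed ARE-bla HepG2 cells (2,000/well); incubate 5 h at 37 C; add compounds by pin tool; incubate 16 h at 37 C; add FRET substrate; read fluorescence after 2 h at RT.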
Assay [6] can be described thus: qHTS assay for small molecule activators of the heat shock response signaling pathway - cell viability counter screen (AID 743209). Further: nearly all actives have a fitted effect of over 50% in size. The procedure, abridged: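 Cytotoxicity counter screen run in parallel with the HSE beta-lactamase reporter, using the same wells. HeLa HSE-bla cells received compound for 5 h at 37 C; ATP-based CellTiter-Glo luminescence was measured after 30 min at room temperature.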

Assay [7] in a line: qHTS assay for small molecule activators of the heat shock response signaling pathway (AID 743210; active means well fitted activation curve with a large enough effect in the signal ratio in the repeat runs, with a control signal flat, not every such curve was filed as active; the % refers to the signal ratio;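 further: HeLa cells with beta-lactamase reporter driven by heat shock elements; series mostly up to about 63 µM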). The method, boiled down:
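Activation of heat shock element-controlled beta-lactamase expression is measured in HeLa cells by LiveBLAzer FRET fluorescence, with compound exposure lasting 5 h at 37 C and substrate loading 2.5 h at room temperature.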

A short description of assay [8]: qHTS assay to identify small molecule agonists of the peroxisome proliferator-activated receptor delta (PPARd) signaling pathway - cell viability counter screen (AID 743211). Further: nearly all actives have a fitted effect of over 55% in size. The procedure, abridged:
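In the same wells used for beta-lactamase reporter measurement, cytotoxicity is scored by CellTiter-Glo. HEK293H PPARd-bla cells receive compound for 17 h at 37C following a 5 h settling period.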

The nature of assay [9]: qHTS assay to identify small molecule antagonists of the peroxisome proliferator-activated receptor delta (PPARd) signaling pathway - cell viability counter screen (AID 743213). Further: nearly all actives have a fitted effect of over 50% in size. The method, boiled down:
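Agonist-stimulated (L165041, 300 nM final) HEK293H PPARd UAS-bla cells are exposed to compounds for 17 h at 37 C, and ATP-based luminescence (CellTiter-Glo) from the same wells reports cytotoxicity.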

In assay [10] the target is Bile acid receptor (Homo sapiens) (UniProt Q96RI1). The experiment in a line: qHTS assay to identify small molecule antagonists of the farnesoid-X-receptor (FXR) signaling pathway (AID 743217; active means well fitted inhibition curve with a large enough effect in the signal ratio in the repeat runs, not every such curve was filed as active; the % refers to the signal ratio). The method, boiled down:
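Cells carrying a UAS-driven beta-lactamase reporter (GeneBLAzer FXR-UAS-bla HEK 293T) were plated and rested 5 h at 37 °C. Compounds in DMSO were added alongside chenodeoxycholic acid agonist at 50 uM final and left 16 h at 37 °C before FRET substrate readout.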

Assay [11] can be described thus: qHTS assay to identify small molecule agonists of the farnesoid-X-receptor (FXR) signaling pathway - cell viability counter screen (AID 743218). Further: nearly all actives have a fitted effect of over 45% in size. The procedure, abridged: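 Cells were seeded, left 5 h at 37 C and 5% CO2, then dosed with compound in DMSO for 16 h. After the beta-lactamase FRET read, CellTiter-Glo was added and luminescence measured 30 min later.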

Assay [12] addresses Bile acid receptor (Homo sapiens) (UniProt Q96RI1). The experiment in a line: qHTS assay to identify small molecule agonists of the farnesoid-X-receptor (FXR) signaling pathway (AID 743220; active means well fitted activation curve with a large enough effect in the signal ratio in the repeat runs, not every such curve was filed as active; the % refers to the signal ratio). The method, boiled down: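 FXR-UAS-bla HEK 293T cells carrying a UAS-driven beta-lactamase reporter were plated for 5 h at 37C/5% CO2, then exposed to DMSO-dissolved Tox21 10K compounds for 16 h at 37C. A LiveBLAzer B/G FRET substrate was loaded for 2 h at room temperature before fluorescence reading.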

Assay [13] can be described thus: qHTS assay to identify small molecule antagonists of the farnesoid-X-receptor (FXR) signaling pathway - cell viability counter screen (AID 743221; active means well fitted cell-killing curve with a large enough effect in the repeat runs, not every such curve was filed as active; further: nearly all actives have a fitted effect of over 50% in size). The method, boiled down: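 Here viability was scored by luminescence after CellTiter-Glo addition to wells already read for beta-lactamase. Prior treatment: compound plus CDCA (50 uM final), 16 h, 37 C, HEK 293T FXR-bla cells.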

Assay [14] addresses Vitamin D3 receptor (Homo sapiens) (UniProt P11473). The experiment in a line: qHTS assay to identify small molecule agonists of the vitamin D receptor (VDR) signaling pathway (AID 743222; calls by dose curve). The method, boiled down:
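Cells carrying a VDR-driven beta-lactamase reporter are seeded at 2,000 per well and rested 4 h. Compounds in DMSO are added for 16 h at 37C, and FRET substrate fluorescence is measured after 2 h at room temperature.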

Assay [15] is described as follows: qHTS assay to identify small molecule agonists of the vitamin D receptor (VDR) signaling pathway - cell viability counter screen (AID 743224). Further: series mostly up to about 63 µM; nearly all actives have a fitted effect of over 50% in size. The procedure, abridged: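 Cells: VDR-bla, 2,000/well, settled 4 h. Treatment: compounds in DMSO, 16 h, 37C/5% CO2. Readout: CellTiter-Glo luminescence after 30 min RT.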
The nature of assay [16]: qHTS assay to identify small molecule that activate the aryl hydrocarbon receptor (AhR) signaling pathway - cell viability counter screen (AID 743086).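 Further: HepG2 liver cells carrying the AhR DRE luciferase reporter; series mostly up to about 70 µM; nearly all actives have a fitted effect of over 45% in size.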 The procedure, abridged:
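HepG2-AhR-luc (HG2L7.5c1) cells, 4000/well, were preincubated 5 h at 37C, exposed to compound in qHTS format for 24 hr at 37C, then given CellTiter-Fluor for 30 min; viability was read as fluorescence in the reporter wells.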

Assay [17] can be described thus: qHTS assay for small molecule agonists of the antioxidant response element (ARE) signaling pathway - cell viability counter screen (AID 743203; calls by dose curve; further: nearly all actives have a fitted effect of over 55% in size). The procedure, abridged:
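Cytotoxicity was tested in parallel with the ARE reporter screen. ARE-bla HepG2 cells were exposed to compounds for 16 hrs, and viability was taken from CellTiter-Glo luminescence.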

The target in assay [18] is Peroxisome proliferator-activated receptor delta (Homo sapiens) (UniProt Q03181). Description: qHTS assay to identify small molecule agonists of the peroxisome proliferator-activated receptor delta (PPARd) signaling pathway (AID 743212; calls by dose curve). The method, boiled down:
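Cells expressing a UAS-driven beta-lactamase reporter (PPARd-bla HEK293H) were given test compounds after a 5 h settle and kept at 37 C. Reporter activity was then measured as FRET fluorescence using LiveBLAzer B/G substrate.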

Assay [19] has the same target. Description: qHTS assay to identify small molecule antagonists of the peroxisome proliferator-activated receptor delta (PPARd) signaling pathway (AID 743215; active means well fitted inhibition curve with a large enough effect in the signal ratio in the repeat runs, not every such curve was filed as active; the % refers to the signal ratio; further: series mostly up to about 62 µM). The method, boiled down:
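Cells: HEK293H with a UAS-driven beta-lactamase reporter responsive to PPARd. Compounds were co-added with L165041 (300 nM, final) and incubated 17 h at 37 C before a 2 h room-temperature FRET substrate step and fluorescence reading.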

Assay [20] concerns the target Vitamin D3 receptor (Homo sapiens) (UniProt P11473). Description: qHTS assay to identify small molecule antagonists of the vitamin D receptor (VDR) signaling pathway (AID 743223; active means well fitted inhibition curve with a large enough effect in the signal ratio in the repeat runs, not every such curve was filed as active; the % refers to the signal ratio). The method, boiled down: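 Inhibition of agonist-driven VDR signalling is scored in VDR-bla cells: 3 nM final 1alpha,25-dihydroxyvitamin D3 plus compound, 16 h at 37C, then beta-lactamase detection by FRET substrate fluorescence after 2 h.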

Results filed as inconclusive are left out. Active and inactive are the calls of the source. Unless noted, the call rests on the fitted dose curve; in most records, active means well fitted curve in the direction sought with a large enough effect in the repeat runs; inconclusive means weak or mixed curves; inactive means no such curve, though single readings can be large; an effect the other way counts as inactive or inconclusive.

Chain of Vitamin D3 receptor (Homo sapiens) (P11473 whole entry, looked up): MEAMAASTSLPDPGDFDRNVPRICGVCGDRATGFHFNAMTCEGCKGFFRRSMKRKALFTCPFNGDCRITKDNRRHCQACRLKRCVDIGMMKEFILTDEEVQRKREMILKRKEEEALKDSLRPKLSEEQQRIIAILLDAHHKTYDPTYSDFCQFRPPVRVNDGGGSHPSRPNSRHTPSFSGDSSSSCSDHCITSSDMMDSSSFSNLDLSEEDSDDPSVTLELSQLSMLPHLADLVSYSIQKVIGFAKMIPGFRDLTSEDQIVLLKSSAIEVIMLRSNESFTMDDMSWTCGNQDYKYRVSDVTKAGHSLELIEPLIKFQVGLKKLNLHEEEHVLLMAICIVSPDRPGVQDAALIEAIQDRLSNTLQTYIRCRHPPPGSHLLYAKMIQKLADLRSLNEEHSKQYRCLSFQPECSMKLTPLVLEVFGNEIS
Chain of Bile acid receptor (Homo sapiens) (Q96RI1 whole entry, looked up): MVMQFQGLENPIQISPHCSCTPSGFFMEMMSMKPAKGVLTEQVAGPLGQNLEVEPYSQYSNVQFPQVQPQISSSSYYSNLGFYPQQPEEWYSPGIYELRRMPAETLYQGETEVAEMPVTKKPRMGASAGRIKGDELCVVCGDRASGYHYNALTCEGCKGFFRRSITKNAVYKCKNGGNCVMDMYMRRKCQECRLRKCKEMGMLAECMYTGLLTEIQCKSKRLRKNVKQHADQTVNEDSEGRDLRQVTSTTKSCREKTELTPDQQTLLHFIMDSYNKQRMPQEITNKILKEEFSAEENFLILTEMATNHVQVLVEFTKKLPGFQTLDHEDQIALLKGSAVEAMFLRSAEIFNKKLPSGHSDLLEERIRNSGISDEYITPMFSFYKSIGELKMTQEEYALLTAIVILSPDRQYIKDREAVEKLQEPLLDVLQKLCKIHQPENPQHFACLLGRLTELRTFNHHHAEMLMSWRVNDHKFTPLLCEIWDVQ
Chain of Peroxisome proliferator-activated receptor delta (Homo sapiens) (Q03181 whole entry, looked up): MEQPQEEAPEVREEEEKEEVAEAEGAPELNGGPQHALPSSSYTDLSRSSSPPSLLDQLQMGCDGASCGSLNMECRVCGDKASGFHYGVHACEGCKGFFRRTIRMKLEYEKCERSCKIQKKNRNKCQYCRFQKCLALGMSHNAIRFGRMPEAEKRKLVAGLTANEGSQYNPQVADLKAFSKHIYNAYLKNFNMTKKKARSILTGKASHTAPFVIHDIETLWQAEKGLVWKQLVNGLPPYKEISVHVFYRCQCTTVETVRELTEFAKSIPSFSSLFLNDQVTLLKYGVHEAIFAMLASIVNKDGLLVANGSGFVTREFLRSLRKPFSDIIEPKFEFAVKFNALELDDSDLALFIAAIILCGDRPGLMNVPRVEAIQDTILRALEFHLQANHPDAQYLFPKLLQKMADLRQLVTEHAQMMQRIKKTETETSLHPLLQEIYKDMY

Consider `Cc1ccc2cc(C)ccc2c1`, for which the Potency result in assay [1], in assay [3], in assay [4], in assay [5], in assay [6] and in [7] was “inactive” throughout. In addition, the Potency result in [8], in assay [9], in assay [11], in [13] and in [15] was “inactive” throughout. Moreover, the outcome in assay [2], in assay [10], in assay [12] and in assay [14] was inactive.

Consider `NC1(c2ccccc2)CCCCC1`, for which the Potency entry in [1], in assay [16], in assay [3], in assay [4], in [5] and in assay [17] was “inactive” each time. In addition, the Potency result in assay [7], in assay [8], in assay [9], in [19], in assay [11] and in assay [13] was “inactive” throughout. Moreover, in [15], the Potency entry was “inactive”. Further, the compound was called inactive in [18] and in assay [12].

With `N[C@@H](Cc1ccc(Oc2cc(I)c(O)c(I)c2)c(I)c1)C(=O)O`, the Potency entry in [1], in assay [16], in assay [4], in assay [5], in assay [17] and in assay [6] was “inactive” in each case. In addition, the Potency entry in [7], in [8], in assay [9], in assay [11], in assay [13] and in assay [15] was “inactive” in each case. In addition, the outcome in [18], in assay [10] and in assay [12] was inactive.

With `N#CC(Br)(Br)C(N)=O`, the Potency result in assay [1], in [16], in assay [4], in [7], in assay [8] and in assay [9] was “inactive” each time. Further, the Potency entry in assay [13] and in assay [15] was “inactive” throughout. For the same compound, the compound was classed as inactive in assay [14].

For the compound `Cc1ccc(S(=O)(=O)N[C@@H](CCCCN)C(=O)CCl)cc1`, the Potency entry in assay [1], in assay [3], in assay [4], in assay [5], in assay [8] and in [9] was “inactive” each time. The Potency result in assay [11], in assay [13] and in assay [15] was “inactive” in each case. In addition, the compound was called inactive in [10] and in [12].

`Cn1c(N)nc2c3cccnc3ccc21`: the Potency in [1] was 4.61 µM (active). Besides, the outcome in assay [2], in assay [18], in assay [10], in assay [12] and in assay [14] was inactive. The Potency entry in assay [4], in assay [5], in [17], in assay [6], in [7] and in [8] was “inactive” in each case. Moreover, the Potency result in assay [9], in [11], in [13] and in assay [15] was “inactive” each time.

For the compound `CS(=O)(=O)c1ccc(C(=O)C2C(=O)CCCC2=O)c(Cl)c1COCC(F)(F)F`, the Potency entry in assay [1], in assay [16], in assay [3], in assay [4], in assay [5] and in assay [17] was “inactive” each time. The Potency entry in [6], in assay [8], in assay [9], in assay [19], in assay [11] and in [13] was “inactive” each time. The Potency entry in [15] is “inactive”. For the same compound, the compound was classed as inactive in assay [18], in assay [14] and in assay [20].
